Assay [1] is described as follows: qHTS assay to identify small molecule antagonists of the estrogen related receptor (ERR) signaling pathway from Tox21 library - cell viability counter screen (AID 1224834). Also: nearly all actives have a fitted effect of over 30% in size. In outline:
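Cytotoxicity of test substances is gauged in the same ERR cells used for the antagonist screen, after 17.5 h of compound treatment at 37 C, by CellTiter-Fluor fluorescence measured after 30 min.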
(qHTS replaces the single test concentration by a dilution series.)

Assay [2] addresses Luciferin 4-monooxygenase (Photinus pyralis) (UniProt P08659). The assay is described as follows: qHTS assay to identify small molecule inhibitors of firefly luciferase (AID 1224835). Also: nearly all actives have a fitted effect of over 25% in size. In short, it runs like this: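 Quantitative HTS format; KM concentrations of both substrates. Purified P. pyralis FLuc activity quantified from luminescence images.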
The nature of assay [3]: qHTS assay to identify small molecule agonists of the constitutive androstane receptor (CAR) signaling pathway - cell viability counter screen (AID 1224836). Also: nearly all actives have a fitted effect of over 45% in size. In outline:
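HepG2-CYP2B6-hCAR, 2500 cells/well, 4 h pre-incubation; cpd 15 conc + PK11195 0.75 uM final; 23 h, 37 C/5% CO2; CellTiter-Fluor, fluorescence.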

The nature of assay [4]: qHTS assay to identify small molecule antagonists of the constitutive androstane receptor (CAR) signaling pathway - cell viability counter screen (AID 1224837). Also: nearly all actives have a fitted effect of over 45% in size. In short, it runs like this: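 Multiplexed cytotoxicity read-out for the CAR antagonist screen: double-stable HepG2-CYP2B6-hCAR cells co-treated with 50 nM CITCO (final) and compound over 15 concentrations, incubated 23 hr, then assessed by CellTiter-Fluor fluorescence.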

The target in assay [5] is Nuclear receptor subfamily 1 group I member 3 (Homo sapiens) (UniProt Q14994). The assay is described as follows: qHTS assay to identify small molecule antagonists of the constitutive androstane receptor (CAR) signaling pathway (AID 1224838). Also: nearly all actives have a fitted effect of over 40% in size. In outline: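 Compounds were titrated across 15 concentrations onto HepG2 cells double-stably expressing hCAR and a CYP2B6-2.2kb reporter, together with 50 nM CITCO (final). After 24 h at 37 C, luciferase activity was measured by luminescence.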

The target is the same in assay [6]. In words: qHTS assay to identify small molecule agonists of the constitutive androstane receptor (CAR) signaling pathway (AID 1224839). Also: nearly all actives have a fitted effect of over 15% in size. In outline:
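HepG2-CYP2B6-hCAR cells, 2500/well, 4 h pre-incubation; compounds 15 conc.; PK11195 0.75 uM final; 24 h, 37 C/5% CO2; ONE-Glo luciferase read.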

Assay [7] is described as follows: qHTS assay to identify small molecule antagonists of the estrogen related receptor signaling pathway with the pleiotropic PPARgamma coactivator (PGC) from Tox21 10K library - cell viability counter screen (AID 1224840; active = well fitted cell-killing curve with a large enough effect in the repeat runs, not every such curve was filed as active; also: nearly all actives have a fitted effect of over 40% in size). In short, it runs like this:
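Step one, plate 2,000 PGC/ERR cells per well; step two, incubate 6 h at 37 C/5% CO2; step three, pin-transfer compounds; step four, incubate 17.5 h; step five, add CellTiter-Fluor and read fluorescence after 30 min.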

A short description of assay [8]: qHTS assay to identify small molecule antagonists of the estrogen related receptor signaling pathway with the pleiotropic PPARgamma coactivator (PGC) from Tox21 10K library (AID 1224841; call rule not given here; also: actives are mostly falling curves and most rising ones were filed inactive; nearly all actives have a fitted effect of over 50% in size). In outline:
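Antagonism in this quantitative HTS is taken from loss of luciferase signal in PGC/ERR cells. Cells (2,000/well) are treated with compounds in DMSO after a 6 h settling period and read by One-Glo luminescence after 18 h.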

Assay [9] is described as follows: qHTS assay to identify small molecule agonists of the estrogen related receptor signaling pathway with the pleiotropic PPARgamma coactivator (PGC) from Tox21 10K library (AID 1224842). Also: nearly all actives have a fitted effect of over 15% in size. In short, it runs like this: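 PGC/ERR reporter cells (NTP line) were seeded 2,000 per well, rested 6 h at 37 C/5% CO2, then pin-dosed with compounds in DMSO for 18 h at 37 C; luciferase read by One-Glo luminescence after 30 min at room temperature.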

For assay [10], the target named is Thyrotropin receptor (Homo sapiens) (UniProt P16473). The assay is described as follows: qHTS assay to identify small molecule agonists of the thyroid stimulating hormone receptor (TSHR) signaling pathway (AID 1224843; calls by dose curve; also: nearly all actives have a fitted effect of over 45% in size). In short, it runs like this:
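Cell line HEK293 with TSHR; density 800/well. Exposure 30 min RT. Readout HTRF cAMP (cAMP-d2/anti-cAMP-cryptate), 1 h RT before reading.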

Assay [11] is described as follows: qHTS assay to identify small molecule agonists of the hypoxia (HIF-1) signaling pathway - cell viability counter screen (AID 1224844; calls by dose curve; also: nearly all actives have a fitted effect of over 50% in size). In short, it runs like this: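 Tox21 10K compounds were added to HRE-bla ME-180 cells (0.5% dialyzed FBS) and incubated 17 hrs at 37C; ATP-based CellTiter-Glo luminescence then reported cell viability in the same wells.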
The nature of assay [12]: qHTS assay to identify small molecule agonists of H2AX (AID 1224845; active = well fitted activation curve with a large enough effect in the signal ratio in the repeat runs, not every such curve was filed as active; the % refers to the signal ratio). In outline: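 Wild-type CHO-K1 cells plated overnight, then exposed 3 hr at 37C to compounds at 15 concentrations (0.76% DMSO). Lysed, then HTRF anti-pH2AX(S139)-cryptate/anti-H2AX-d2 detection after 24 hr at room temperature; emissions 665 and 620 nm.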
Assay [13] is described as follows: qHTS assay to identify small molecule agonists of the hypoxia (HIF-1) signaling pathway (AID 1224846; active = well fitted activation curve with a large enough effect in the signal ratio in the repeat runs, not every such curve was filed as active; the % refers to the signal ratio). In outline:
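Steps: seed ME-180 HRE-bla cells (2,000/well, 0.5% dialyzed FBS); incubate 5 hrs at 37C; pin-transfer compounds or DMSO; incubate 17 hrs; add LiveBLAzer B/G substrate CCF4-AM; measure reporter activation by FRET.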

Assay [14] is described as follows: qHTS assay to identify small molecule agonists of H2AX - cell viability counter screen (AID 1224847; calls by dose curve; also: top concentration of the series differs between compounds; nearly all actives have a fitted effect of over 30% in size). In outline: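 Cells plated first: CHO-K1, 1000 per well in 10% FBS medium, incubated overnight at 37C. Then 15-point compound titration added (final DMSO 0.76%) for 3 hr. Finally CellTiter-Glo added and luminescence read.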
A short description of assay [15]: qHTS assay to identify small molecule agonists of the estrogen related receptor (ERR) signaling pathway from Tox21 library (AID 1224849; calls by dose curve; also: nearly all actives have a fitted effect of over 15% in size). The following applies: ERR reporter cell line, ONE-Glo luciferase, 18 h; at 92.4 µM (top of the series) unless noted. In outline: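 Agonist signal is luciferase luminescence from an ERR reporter cell line treated 18 h at 37 C with DMSO-dissolved compounds, read 30 min after ONE-Glo addition at room temperature.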

Assay [16] in a line: qHTS RealTime-Glo MT Cell Viability Assay in HepG2 cells - 24 hour (AID 1224867). Also: nearly all actives have a fitted effect of over 50% in size. In short, it runs like this: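 HepG2 cells (600/well) were dispensed with RealTime-Glo reagents, incubated 5 h at 37 °C, then treated with compounds in DMSO for up to 40 h. Nonlytic NanoLuc luminescence reflecting viable cells was read at each stated time point.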
A short description of assay [17]: qHTS RealTime-Glo MT Cell Viability Assay in HEK293 cells - 32 hour (AID 1224868). Also: nearly all actives have a fitted effect of over 50% in size. Also: potency is read from the fitted curve at half-maximal effect. In short, it runs like this:
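HEK293 cells seeded with NanoLuc/prosubstrate reagent, rested 5 h at 37 C, then dosed and kept at 37 C up to 40 h. Nonlytic real-time luminescence from viable cells read at 0, 8, 16, 24, 32 and 40 h.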

Assay [18] in a line: A CellTox Green Cytotoxicity Assay to monitor cytotoxicity in HEK293 cells - 0 hour (AID 1224869). Also: nearly all actives have a fitted effect of over 50% in size. In short, it runs like this: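 Cytotoxicity was tracked continuously in HEK293 cells by a DNA-binding dye excluded from viable cells. Compounds were transferred in DMSO 5 h after seeding; fluorescence was recorded at intervals up to 40 h.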
A short description of assay [19]: qHTS RealTime-Glo MT Cell Viability Assay in HepG2 cells - 40 hour (AID 1224870). Also: nearly all actives have a fitted effect of over 50% in size. In outline:
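HepG2 cells mixed with RealTime-Glo MT reagents (NanoLuc plus cell-permeant prosubstrate) were seeded at 600 cells/well, incubated 5 h at 37 C/5% CO2, then pinned with compounds in DMSO; nonlytic luminescence tracked viability during 40 h treatment.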

The nature of assay [20]: qHTS assay to identify small molecule antagonists of the estrogen related receptor (ERR) signaling pathway from Tox21 library (AID 1224848). Also: nearly all actives have a fitted effect of over 50% in size. Also: potency is read from the fitted curve at half-maximal effect. In outline:
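Screening used an ERR reporter line supplied by NTP, exposed for 18 h at 37 C to library compounds delivered in DMSO. Signal was luciferase luminescence developed with ONE-Glo at room temperature for 30 min.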

Unmarked numbers belong to inactive results. Records with an inconclusive call do not appear. The source made the active and inactive calls. Unless noted, calls follow the shape of the dose curve; as a rule, active = well fitted curve in the direction sought with a large enough effect in the repeat runs; inconclusive = weak or mixed curves; inactive = no such curve, though single readings can be large; an effect the other way counts as inactive or inconclusive.
% is scaled to controls: 0 for no effect and ±100 for the full control effect.

Chain of Nuclear receptor subfamily 1 group I member 3 (Homo sapiens) (Q14994 whole entry, looked up): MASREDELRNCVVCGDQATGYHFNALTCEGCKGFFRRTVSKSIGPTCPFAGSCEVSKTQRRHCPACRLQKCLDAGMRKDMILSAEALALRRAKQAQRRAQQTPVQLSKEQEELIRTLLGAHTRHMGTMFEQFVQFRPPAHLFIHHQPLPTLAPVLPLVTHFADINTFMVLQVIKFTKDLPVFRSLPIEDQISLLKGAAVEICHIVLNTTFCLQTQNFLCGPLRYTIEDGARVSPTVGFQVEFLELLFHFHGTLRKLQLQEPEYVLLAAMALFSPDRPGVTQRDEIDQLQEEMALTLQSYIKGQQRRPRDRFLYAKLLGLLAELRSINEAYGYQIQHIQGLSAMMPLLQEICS
Chain of Thyrotropin receptor (Homo sapiens) (P16473 whole entry, looked up): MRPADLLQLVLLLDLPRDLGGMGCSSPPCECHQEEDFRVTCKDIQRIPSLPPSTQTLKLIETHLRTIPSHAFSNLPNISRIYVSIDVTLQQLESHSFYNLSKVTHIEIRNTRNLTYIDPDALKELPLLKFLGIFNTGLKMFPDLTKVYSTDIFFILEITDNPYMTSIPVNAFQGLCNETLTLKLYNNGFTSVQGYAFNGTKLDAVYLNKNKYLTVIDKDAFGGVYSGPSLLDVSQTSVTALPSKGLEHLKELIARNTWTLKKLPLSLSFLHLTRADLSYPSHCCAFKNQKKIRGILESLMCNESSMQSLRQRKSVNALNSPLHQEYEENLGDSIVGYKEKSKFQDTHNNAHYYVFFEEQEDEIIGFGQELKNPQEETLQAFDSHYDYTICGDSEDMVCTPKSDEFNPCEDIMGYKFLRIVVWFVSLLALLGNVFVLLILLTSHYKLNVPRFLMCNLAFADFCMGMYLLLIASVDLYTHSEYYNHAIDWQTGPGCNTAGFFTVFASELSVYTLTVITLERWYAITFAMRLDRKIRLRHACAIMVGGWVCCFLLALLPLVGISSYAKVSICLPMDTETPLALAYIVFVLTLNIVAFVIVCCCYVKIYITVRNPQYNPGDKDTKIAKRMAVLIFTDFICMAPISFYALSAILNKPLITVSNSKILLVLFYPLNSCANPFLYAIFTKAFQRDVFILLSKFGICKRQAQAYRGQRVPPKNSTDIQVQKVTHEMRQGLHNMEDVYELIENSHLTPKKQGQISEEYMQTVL
Chain of Luciferin 4-monooxygenase (Photinus pyralis) (P08659 whole entry, looked up): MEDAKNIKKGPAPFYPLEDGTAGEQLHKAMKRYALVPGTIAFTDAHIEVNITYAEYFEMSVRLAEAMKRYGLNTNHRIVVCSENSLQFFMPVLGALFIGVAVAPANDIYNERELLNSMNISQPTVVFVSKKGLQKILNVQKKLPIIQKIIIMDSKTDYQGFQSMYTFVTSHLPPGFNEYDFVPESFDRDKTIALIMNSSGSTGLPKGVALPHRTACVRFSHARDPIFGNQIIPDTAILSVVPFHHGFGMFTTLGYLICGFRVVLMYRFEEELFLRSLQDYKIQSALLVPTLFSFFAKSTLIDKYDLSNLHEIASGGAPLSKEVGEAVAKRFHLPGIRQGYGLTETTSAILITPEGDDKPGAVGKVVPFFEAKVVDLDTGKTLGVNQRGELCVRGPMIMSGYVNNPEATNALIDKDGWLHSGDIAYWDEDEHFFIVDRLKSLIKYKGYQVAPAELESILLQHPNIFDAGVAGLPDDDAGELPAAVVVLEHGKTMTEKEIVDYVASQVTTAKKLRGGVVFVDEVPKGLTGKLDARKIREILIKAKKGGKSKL

In the case of `CCCCC(=O)O[C@]1(C(=O)CO)CC[C@H]2[C@@H]3CCC4=CC(=O)CC[C@]4(C)[C@H]3[C@@H](O)C[C@@]21C`, the Potency result in assay [1], in assay [2], in [3], in assay [4], in assay [5] and in assay [6] was “inactive” each time. The Potency result in assay [7], in assay [8], in [9], in assay [10], in assay [11] and in assay [12] was “inactive” throughout. In addition, the Potency entry in assay [14], in [16], in [17], in [18] and in assay [19] was “inactive” throughout. In addition, the outcome in assay [13] was inactive. Moreover, the activity change, positive = activation in [15] is -22.8% [at 42.5 µM].

On to `COC(=O)c1cc(Cl)ccc1NS(=O)(=O)C(F)(F)F`, for which the Potency entry in [1], in [2], in assay [3], in [4], in assay [5] and in assay [6] was “inactive” in each case. Also, the Potency entry in [7], in [8], in [9], in assay [10], in [11] and in assay [20] was “inactive” each time. In addition, the Potency entry in assay [16], in assay [17], in assay [18] and in assay [19] was “inactive” in each case. In assay [13], the compound was called inactive. For the same compound, the activity change, positive = activation in assay [15] is 6.47% [at 42.5 µM].

Consider `NCC1CCCC(CN)C1` (stereo not given), for which the Potency entry in [1], in [2], in assay [3], in [4], in assay [5] and in assay [6] was “inactive” in each case. Moreover, the Potency entry in assay [7], in assay [8], in assay [9], in assay [11], in assay [12] and in assay [14] was “inactive” each time. Besides, the Potency entry in assay [20], in [16], in assay [17] and in assay [19] was “inactive” in each case. Moreover, the call in assay [13] was inactive. Moreover, the activity change, positive = activation in [15] was -0.124%.

On to `CC(=O)CC(c1ccc([N+](=O)[O-])cc1)c1c(O)c2ccccc2oc1=O` (stereo not given), for which the Potency result in assay [1], in [2], in [3], in [4], in [5] and in [6] was “inactive” each time. Also, the Potency result in assay [7], in assay [8], in assay [9], in assay [10], in [11] and in assay [12] was “inactive” throughout. For the same compound, the Potency result in assay [20], in assay [16], in [17], in assay [18] and in assay [19] was “inactive” in each case. The compound was classed as inactive in assay [13]. For the same compound, the activity change, positive = activation in [15] was -11.1% [at 42.5 µM].

For `CSc1ccc(Oc2ccc(S(N)(=O)=O)cc2CN(C)C)cc1C`, the Potency entry in assay [1], in assay [2], in [3], in [4], in assay [5] and in assay [6] was “inactive” throughout. In addition, the Potency entry in assay [7], in assay [8], in [11], in [12], in [18] and in assay [19] was “inactive” each time. In assay [13], the result was inactive. Besides, the Potency is 5.45 µM (active) in assay [20] and 43.6 µM (active) in assay [17]. Also, the activity change, positive = activation in assay [15] is -34.7%.

Turning to `COC(=O)c1cc(S(N)(=O)=O)ccc1OC`, the Potency result in assay [1], in [2], in assay [3], in assay [4], in [5] and in assay [6] was “inactive” throughout. In addition, the Potency entry in assay [7], in [8], in assay [9], in assay [10], in assay [11] and in assay [12] was “inactive” throughout. Further, the Potency entry in assay [14], in assay [20], in [16], in assay [17], in [18] and in assay [19] was “inactive” in each case. Also, in assay [13], the call was inactive. Further, in assay [15], the activity change, positive = activation is -0.548% [at 42.5 µM].

The values above are taken from PubChem BioAssay (Tox21).
